Test systems include NCI-H23 lung; NCI-H226 lung; NCI-H322M lung; HOP-62 NSCLC; NCI-H460 lung; HOP-92 NSCLC; NCI-H522 lung; A549/ATCC NSCLC; 786-0 renal; COLO 205 colon; DU-145 prostate; K-562 leukemia; MALME-3M melanoma; MDA-MB-231 breast; RXF 393 renal; SF-268 CNS; SF-295 CNS; SF-539 CNS; UACC-257 melanoma; M14 melanoma.
Assay in all cases: NCI-60 one-dose screen, 48 h (100 = growth as untreated, 0 = no growth, -100 = all killed)
Holding throughout (conditions): 10 µM unless noted

About 83,000 compounds went through this panel and 20% of them were active in at least one assay; those are over-represented in the sample as a whole.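 In brief: 96-well plates, 48 h treatment, single concentration, percent growth endpoint.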 Values without a mark were called inactive. Active and inactive are the calls of the source. The calls were made as follows: active = growth percent below 10; inactive = the rest.

Turning to `Cc1ncc(C(=O)Nc2ccc(CN3CCN(C)CC3)c(C(F)(F)F)c2)cc1C#Cc1cnc(N)c2ccc(C#N)cc12`, the growth in the assay on NCI-H23 lung was 29.5%; with NCI-H226 lung it was 0.011% (active); with NCI-H322M lung, 27.9%; in the assay on HOP-62 NSCLC, -7.92% (active); in the assay on NCI-H460 lung, 11.2%; in the assay with HOP-92 NSCLC it was -20.2% (active). Further, the growth in the assay with NCI-H522 lung was 27.2%; with A549/ATCC NSCLC, 22.9%; in the assay with 786-0 renal it was -70.1% (active); in the assay with COLO 205 colon, 5.29% (active); with DU-145 prostate, 8.97% (active); in the assay on K-562 leukemia, -35.3% (active). Besides, the growth with MALME-3M melanoma is -55.6% (active); with MDA-MB-231 breast it was -76.5% (active); in the assay with RXF 393 renal, -64% (active); in the assay with SF-268 CNS, 16.7%; with SF-295 CNS it was 54.1%; in the assay with SF-539 CNS it was -0.429% (active). For the same compound, the growth with UACC-257 melanoma was -9.1% (active); with M14 melanoma, -41.5% (active).
As to `COc1ccc2c(c1)C(C)Cc1c(ncnc1-n1cnc3cc(C)ccc31)N2C` (stereo not given), the growth is 30.4% in the assay with NCI-H23 lung; 60% with NCI-H226 lung; 48.6% in the assay with NCI-H322M lung; 28.4% in the assay with HOP-62 NSCLC; 3.98% (active) with NCI-H460 lung; -2.48% (active) with HOP-92 NSCLC. The growth in the assay on NCI-H522 lung is 11.7%; in the assay on A549/ATCC NSCLC it was 13.6%; with 786-0 renal, 12.3%; in the assay with COLO 205 colon, -46.9% (active); in the assay with DU-145 prostate, 10.2%; in the assay with K-562 leukemia, 7.68% (active). Also, the growth was 78.7% in the assay on MALME-3M melanoma; 28.9% with MDA-MB-231 breast; 35.7% with RXF 393 renal; 26% in the assay with SF-268 CNS; 6.97% (active) in the assay with SF-295 CNS; 10.7% with SF-539 CNS. In addition, the growth with UACC-257 melanoma is 47.3%; in the assay with M14 melanoma, 8.87% (active).
Turning to `N#Cc1c(-c2cccc(Cl)c2)cc(-c2cccnc2)[nH]c1=O`, the growth is 85.6% in the assay with NCI-H23 lung; 87.9% in the assay with NCI-H226 lung; 94.4% with NCI-H322M lung; 69.5% in the assay with HOP-62 NSCLC; 96.3% with NCI-H460 lung; 80.2% in the assay on HOP-92 NSCLC. The growth in the assay on NCI-H522 lung is 76.1%; in the assay with A549/ATCC NSCLC it was 93%; in the assay with 786-0 renal it was 96.7%; in the assay on COLO 205 colon it was 93.4%; in the assay with DU-145 prostate it was 94.9%; in the assay with K-562 leukemia, 43.9%. Moreover, the growth is 62.5% in the assay on MALME-3M melanoma; 81.9% with MDA-MB-231 breast; 100% in the assay on RXF 393 renal; 79.9% in the assay with SF-268 CNS; 75.9% with SF-295 CNS; 71.6% in the assay with SF-539 CNS. The growth in the assay with UACC-257 melanoma was 68.2%; with M14 melanoma, 54.2%.
On to `CCCCO[C@@H]1C=C2[C@H]3CC(C)(C)C(=O)C[C@]3(C(=O)O[C@@H]3O[C@H](CO[C@@H]4O[C@H](CO)[C@@H](OC5OC(C)C(O)C(O)C5O)[C@H](O)[C@H]4O)[C@@H](O)[C@H](O)[C@H]3O)CC[C@@]2(C)[C@]2(C)CC[C@H]3C(C)(C)C(=O)CC[C@]3(C)[C@@H]12` (stereo not given in full), for which the growth is 60.3% with NCI-H23 lung; 45.6% with NCI-H226 lung; 84.3% with NCI-H322M lung; 76.1% with HOP-62 NSCLC; 91.8% in the assay on NCI-H460 lung; 2.25% (active) with HOP-92 NSCLC. Also, the growth is 67.9% in the assay on NCI-H522 lung; 84.8% in the assay with A549/ATCC NSCLC; 29.5% in the assay on 786-0 renal; 97.2% with COLO 205 colon; 97.9% in the assay with DU-145 prostate; 90.5% in the assay on K-562 leukemia. Also, the growth in the assay with MALME-3M melanoma was 34.2%; with MDA-MB-231 breast, 73.2%; in the assay with RXF 393 renal it was 63.2%; with SF-268 CNS, 47.2%; in the assay on SF-295 CNS, 92.8%; in the assay with SF-539 CNS it was 60.1%. Also, the growth was 49.1% in the assay with UACC-257 melanoma and 40.5% in the assay with M14 melanoma.
`CC1(C)N=C(N)N=C(N)N1c1cc(Cl)ccc1Cl`: the growth in the assay with NCI-H23 lung is 74.4%; in the assay on NCI-H226 lung it was 94.3%; in the assay with NCI-H322M lung it was 119%; with HOP-62 NSCLC it was 92.8%; in the assay on NCI-H460 lung, 32.3%; with HOP-92 NSCLC, 94%. Moreover, the growth with NCI-H522 lung was 52.7%; with A549/ATCC NSCLC, 86.7%; in the assay on 786-0 renal it was 110%; in the assay with COLO 205 colon it was 87.5%; in the assay with DU-145 prostate it was 6.66% (active); in the assay with K-562 leukemia it was 71.2%. Also, the growth in the assay on MALME-3M melanoma is 125%; in the assay with MDA-MB-231 breast, 92.6%; in the assay with RXF 393 renal, 78.7%; in the assay with SF-268 CNS, 75.1%; in the assay with SF-295 CNS it was 51.5%; with SF-539 CNS, 85.8%. Further, the growth with UACC-257 melanoma is 94.7%; in the assay on M14 melanoma, 94%.
As to `CCOc1ccc(NC(=O)Nc2ccc(OCC)cc2)cc1`, the growth in the assay on NCI-H23 lung was 106%; in the assay on NCI-H226 lung, 104%; in the assay on NCI-H322M lung, 104%; with HOP-62 NSCLC, 98.2%; in the assay with NCI-H460 lung it was 106%; with HOP-92 NSCLC, 106%. Further, the growth in the assay on NCI-H522 lung is 103%; in the assay with A549/ATCC NSCLC it was 95.9%; with 786-0 renal, 108%; in the assay with COLO 205 colon, 104%; with DU-145 prostate, 106%; in the assay on K-562 leukemia, 97.6%. Moreover, the growth with MALME-3M melanoma is 100%; in the assay with MDA-MB-231 breast it was 110%; in the assay with RXF 393 renal, 114%; in the assay on SF-268 CNS, 104%; with SF-295 CNS it was 95.7%; in the assay on SF-539 CNS it was 97.2%. In addition, the values for the growth in the assay with UACC-257 melanoma and in the assay on M14 melanoma were 113% and 109%, respectively.
On to `CN(C)c1ccc(CNCCO)cc1`, for which the growth in the assay on NCI-H23 lung was 107%; with NCI-H226 lung, 91.9%; in the assay with NCI-H322M lung, 104%; in the assay on HOP-62 NSCLC, 76.3%; in the assay with NCI-H460 lung, 105%; in the assay with HOP-92 NSCLC, 75.1%. The growth was 43.5% with NCI-H522 lung; 76% with A549/ATCC NSCLC; 86.1% in the assay with 786-0 renal; 85.7% in the assay with COLO 205 colon; 105% in the assay with DU-145 prostate; 97.9% in the assay on K-562 leukemia. Also, the growth was 103% in the assay with MALME-3M melanoma; 110% in the assay on MDA-MB-231 breast; 113% with RXF 393 renal; 101% in the assay on SF-268 CNS; 103% in the assay on SF-295 CNS; 97.5% in the assay on SF-539 CNS. The growth with UACC-257 melanoma is 85.4%; with M14 melanoma, 96.7%.

Source of the values: PubChem BioAssay (NCI).
